aSyn rescue – qHTS of alpha-syn Inhibitors | Yeast expressing alpha-synuclein, growth rescue, BacTiter-Glo, 24 h | Potency, µM (titrated, usually from 46.1 µM), inactives show at the highest dose growth rescue (activation), actives largely listed as activators | actives 0.14% (n = 370,000) | AID 652106, 2013; also: potency is read from the fitted curve at half-maximal effect; % of control where 0% means no effect; nearly all actives have a fitted effect of over 65% in size
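Rescue of yeast growth: cells expressing toxic alpha-synuclein, induced in galactose at OD600 0.02, incubated with compound 24 h at 30 C. ATP luminescence quantified growth; inhibitors of toxicity appear as activators.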
LDHA block – qHTS assay for inhibitors of human lactate dehydrogenase | AID 1347041, 2019 | activity change, % (values are at about 110 or 230 µM) | actives 0.15% (n = 480,000) | purified LDHA, NADH/diaphorase-resazurin fluorescence; hits give low values; in the data active = activity change below about -30%; inconclusive = mostly about -25% to -30%;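 also: plate controls were DMSO wells for no effect and wells without enzyme for full effect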
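LDH5 2 nM; NADH 0.06 mM, pyruvate 0.2 mM; 200 mM Tris pH 7.4, EDTA, Tween-20; 5 min RT. Detection: diaphorase 0.133 mg/mL + resazurin 37 µM, fluorescence ex540/em590 at 0 and 20 min; normalized to enzyme-free and DMSO wells.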
PTHR1 ag – qHTS for PTHR1 Agonists: Primary Screen; Potency, µM (doses to about 115 µM), without a hit: at the highest dose activation, usual class: activators; Parathyroid hormone/parathyroid hormone-related peptide receptor (Homo sapiens), Q03431; actives 0.075% (n = 410,000); HEK293 GP2 PTHR1 cells, GloSensor cAMP luminescence, 1 h; also: potency is read from the fitted curve at half-maximal effect; nearly all actives have a fitted effect of over 55% in size
Target sequence (Q03431 whole entry, looked up): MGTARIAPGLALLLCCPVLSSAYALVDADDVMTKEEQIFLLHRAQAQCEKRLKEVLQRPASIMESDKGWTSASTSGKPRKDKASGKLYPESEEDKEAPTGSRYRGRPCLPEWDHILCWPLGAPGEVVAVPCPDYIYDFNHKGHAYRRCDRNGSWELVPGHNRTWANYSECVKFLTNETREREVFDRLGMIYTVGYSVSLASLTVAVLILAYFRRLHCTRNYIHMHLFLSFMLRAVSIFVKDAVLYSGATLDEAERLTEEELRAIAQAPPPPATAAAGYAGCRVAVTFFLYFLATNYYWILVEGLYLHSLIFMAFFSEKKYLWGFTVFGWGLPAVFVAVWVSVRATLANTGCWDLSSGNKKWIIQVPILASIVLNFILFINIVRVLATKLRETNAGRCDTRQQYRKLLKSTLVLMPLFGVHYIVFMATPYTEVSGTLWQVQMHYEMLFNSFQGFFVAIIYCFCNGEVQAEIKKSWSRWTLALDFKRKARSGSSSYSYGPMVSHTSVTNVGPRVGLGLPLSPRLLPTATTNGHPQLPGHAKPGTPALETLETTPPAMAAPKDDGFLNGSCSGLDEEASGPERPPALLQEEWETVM
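HEK-293-derived GP2 cells expressing PTHR1 and a GloSensor cAMP reporter, 3,000/well, plated overnight, given luciferin plus IBMX (each 0.5 mM as added) for 1 h at 37 °C, then compound for 1 h at 37 °C. Luminescence was read after 15 min at room temperature.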
Abeta yeast res – qHTS for compounds that reverse cellular toxicity of Amyloid beta (A-beta) peptide in yeast: Primary Screen | Potency, µM (series often up to 46.1 µM), usual class: activators | yeast expressing A-beta42, growth rescue, OD600, 48 h; response scale: 0% DMSO, 100% iron-clioquinol control | actives 0.063% (n = 410,000); also: potency is read from the fitted curve at half-maximal effect; nearly all actives have a fitted effect of over 55% in size
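Yeast A-beta toxicity model in growth medium with pinned compounds, 48 h at 30 C; growth read as absorbance at 600 nm. Normalized to FeCl3/clioquinol equimolar mix (positive) and DMSO (negative).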
TDP-43 yeast inh – qHTS of TDP-43 Inhibitors; actives 1.8% (n = 410,000); Potency, µM (titrated, usually from 46.1 µM), without a hit: top-dose growth rescue (activation), actives largely listed as activators; TDP-43 expressing yeast growth rescue, BacTiter-Glo, 24 h; also: potency is read from the fitted curve at half-maximal effect; % of control where 0% means no effect; nearly all actives have a fitted effect of over 50% in size
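Growth rescue of TDP-43-toxic yeast measured as ATP luminescence (BacTiter-Glo). Cells grown to mid-log in raffinose, induced in galactose at OD600=0.02, exposed to compound 24 hr at 30 deg C.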
FUS yeast rescue – qHTS for Suppressors of FUS Proteinopathy: Primary screen using FUS-linked yeast assay; actives 0.24% (n = 390,000); AID 1347120, 2019; S. cerevisiae FUS-expressing, growth rescue, OD600, 24 h; Potency, µM (top dose mostly 76.6 µM), usual class: activators;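 also: potency is read from the fitted curve at half-maximal effect; plate controls were DMSO vehicle for no effect and reference control for full effect; nearly all actives have a fitted effect of over 55% in size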
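Steps: raffinose overnight preculture; dilution to OD 0.005 in 2% galactose minimal medium; compound addition (concentration series); 24hr at 30C, 99% humidity; absorbance read at 600 nm.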
Starred values were filed as active, the others as inactive; i = inactive; ? = inconclusive; · = no result given; ! = repeats disagree; [ ] = another dose, or the depositor's remark. Shown are actives, neighbours in structure and some others; about 1.9% of the full set was active somewhere. Unless noted, calls follow the shape of the dose curve; as a rule, active = well fitted curve in the direction sought with a large enough effect; inconclusive = small, poorly fitted or top-dose-only effect, or another doubt; inactive = no such curve, though single readings can be large; an effect the other way counts as inactive or inconclusive.

SMILES	aSyn rescue	LDHA block	PTHR1 ag	Abeta yeast res	TDP-43 yeast inh	FUS yeast rescue
COc1ccc(Nc2nc(C)c(-c3ccccc3)s2)cc1	-18%	-5	i	i	13µM*	·
CCc1ccc(-c2nc3c(c(=O)[nH]c(=O)n3Cc3ccccc3)n2CC2CCCO2)cc1 (stereo not given)	·	-1	·	·	·	·
COc1ccc(Oc2nc(C)nc3c2oc2ccccc23)cc1	10%	-5	-43%	i	16µM*	i
Cc1cc(C(F)(F)F)n2nc(-c3cnn(C)c3C(F)(F)F)c(Br)c2n1	5%	2	i	i	13µM*	i
O=C(c1ccc(COc2ccccc2Cl)o1)N1CCN(c2ccccc2)CC1	23%	-5	i	i	35µM*	i
O=C(NNC(=O)C(Cl)Cl)c1cnn(-c2ccccc2)c1C(F)(F)F	16µM*	2	-9%	i	-2%	i
COc1ccc(OC)c(-c2csc(NC(=O)Cc3ccc(F)cc3)n2)c1	5%	-8	-20%	i	14µM*	i
CCc1cc2ccc(C)cc2nc1SCC(=O)N1CCN(C(=O)c2ccco2)CC1	4%	-6	-3%	i	14µM*	·
COc1cccc(C(NC(C)=O)c2nc(/C=C/c3ccccc3)cs2)c1 (stereo not given)	12%	2	-20%	i	?	?
COc1ccc(-c2nnc3sc(COc4ccccc4)nn23)cc1	7%	0	i	i	2.8µM*	i
NC(=O)C1CCN(c2nc(-c3cccs3)nc3ccccc23)CC1	·	5	·	·	·	·
Cc1ccc(C(=O)NNC(=O)C2CC2)cc1Br	-1%	-14	i	i	8%	i
Cc1cc(C)c(O)c(-c2n[nH]c3c2C(c2ccc(Cl)c(Cl)c2)N(CCCO)C3=O)c1 (stereo not given)	·	1	·	·	·	·
CCCc1ccc(C(C)NC(=S)NCc2ccc(F)cc2)cc1 (stereo not given)	-6%	-3	-22%	3.5µM*	5%	i
CCOC(=O)N1CCN(C(=O)c2nn3c(C(F)(F)F)cc(-c4ccccc4)nc3c2Cl)CC1	·	5	·	·	·	·
CCCCCCCC[n+]1cccc(C(=O)N(CC)CC)c1	-4%	-4	i	i	-17%	i
COc1ccccc1-c1nnc2sc(COc3ccc(Cl)cc3)nn12	29%	-6	11%	i	18µM*	?
CC(C)(C)c1ccc(-c2nc(C#N)c(N3CCCCC3)o2)cc1	·	5	·	·	·	·
O=S(=O)(Oc1ccc2ccccc2c1)c1cccc2nsnc12	·	11	·	·	·	·
Cc1ccc(C(C)NS(=O)(=O)C2=Cc3ccccc3CC2)o1 (stereo not given)	·	63	·	·	·	·
COc1ccc(CN2C(=O)NC3(CCCc4ccccc43)C2=O)cc1F (stereo not given)	2%	-12	-14%	i	11µM*	i
Cc1cccc(Cl)c1OCCCn1ccnc1	7%	-37*	i	i	11%	i
O=C(O)CSc1ncnc2c1oc1ccccc12	0%	-4	i	i	-14%	i
COc1ccc(C(=O)N2CC3(CC(c4cccc(NC(=O)COc5ccc(Cl)cc5)c4)=NO3)C[C@@H]2C(N)=O)cc1 (stereo not given in full)	2%	1	-22%	i	4%	35µM*
CC(=O)Nc1ccc(NS(=O)(=O)c2ccccc2C#N)cc1Cl	·	-2	·	·	·	·
SMILES	aSyn rescue	LDHA block	PTHR1 ag	Abeta yeast res	TDP-43 yeast inh	FUS yeast rescue
CC(=O)N1CCC2(CC1)Oc1ccc(Br)cc1C1CC(c3ccccn3)=NN12 (stereo not given)	·	5	·	·	·	·
CN(CC(=O)Nc1ccccc1Cl)C(=O)c1cccc(-n2cccc2)c1	1%	-1	-2%	i	13%	i
Clc1ccc(N2COC3c4cccc5cccc(c45)C32)cc1 (stereo not given)	13%	-3	-19%[57.5 µM]	i	10µM*	i
N#Cc1ccc(C(=O)NC2CCSc3ccccc32)cc1 (stereo not given)	·	6	·	·	·	·
Cc1nc2ccc(NC(=O)COc3cccc(F)c3)cc2s1	-51%	-2	-7%	i	20µM*	i
O=C(CC1(O)C(=O)N(C/C=C/c2ccccc2)c2ccccc21)c1ccccc1 (stereo not given)	·	5	·	·	·	·
O=C(CSc1ccc2c(c1)OCCO2)Nc1ncccc1O	2%	8	-48%	i	11%	i
Cc1c(Cl)ccc2sc(N3CCN(C(=O)C(C)C)CC3)nc12	·	2	-15%	i	22µM*	i
Cc1ccccc1C(=O)Oc1ccc(Cl)cc1C(=S)N1CCOCC1	-9%	-5	i	i	13µM*	i
O=C(Nc1ccc(Cl)cc1)c1nccnc1-c1nc2ccccc2s1	·	10	·	·	·	·
COc1ccc(C(=O)OCN2C(=O)c3ccccc3C2=O)cc1	?	-6	i	i	10µM*	i
C#CCn1c(S(=O)(=O)Cc2ccc(OC)cc2)nc(-c2ccccc2)c1-c1ccccc1	-10%	6	i	i	-23%	25µM*
Cc1ccc(CC(=O)NCc2nc(-c3ccccc3)no2)cc1	·	0	-14%	i	13µM*	i
O=C(COC(=O)c1cc(=O)c2ccccc2o1)NC1CC1	·	11	·	·	·	·
COc1cc2nc(CSCC(=O)N3CCC(=O)CC3)[nH]c(=O)c2cc1OC	·	8	·	·	·	·
c1ccc2c(c1)OCCOCCOCCOCCO2	·	2	·	·	·	·
C/C(=C\C(=S)Nc1ccccc1)Nc1cccc2ccccc12	0%	20	i	i	11µM*	·
COc1cc(OC)c(C(=O)C=Cc2ccc(OC)c(OC)c2)c(OC)c1	12%	5	i	i	-10%	i

High-throughput results as filed in PubChem.
